Rows were chosen to be rich in hits. Some 2.9% of all compounds tested hit in one or more screens of this group.
PAFAH2 FP inh – inhibitors of human PAFAH2 | Q99487 | actives 0.99% (n = 340,000) | inhibition, % at 3.39 µM | recombinant PAFAH2, FP-rhodamine activity probe, fluorescence polarization;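 active = inhibition above the mean over all tested compounds plus 3 SD, cut at about 30% in these data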;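 note: inhibitors block probe labeling of enzyme so polarization drops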
PAFAH1B3 inh – blocks human PAF acetylhydrolase 1B catalytic subunit 3. actives 0.28% (n = 340,000). recombinant PAFAH1B3, FP-rhodamine probe, fluorescence polarization. AID 492972. inhibition, % at 3.39 µM;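 active = inhibition above the screen-wide average of all tested compounds plus 3 SD, cut at about 25% in these data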
Target sequence (Q15102 whole entry, looked up): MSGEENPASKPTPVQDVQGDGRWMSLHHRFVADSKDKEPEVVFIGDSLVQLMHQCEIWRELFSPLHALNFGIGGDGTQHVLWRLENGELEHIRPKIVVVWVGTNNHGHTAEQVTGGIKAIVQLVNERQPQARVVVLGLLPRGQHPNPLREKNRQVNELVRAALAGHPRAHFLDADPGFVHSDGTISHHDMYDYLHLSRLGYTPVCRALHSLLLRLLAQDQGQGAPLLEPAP
pPAFAH inh – pPAFAH (human) enzyme inhibition | actives 1.5% (n = 330,000) | recombinant pPAFAH, FP-rhodamine probe fluorescence polarization | inhibition, % at 3.39 µM;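 active = inhibition above the mean inhibition across the screen plus 3 SD, cut at about 25% in these data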;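 note: inhibitors block binding of the rhodamine activity-based probe so polarization drops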
Target sequence (Q13093 whole entry, looked up): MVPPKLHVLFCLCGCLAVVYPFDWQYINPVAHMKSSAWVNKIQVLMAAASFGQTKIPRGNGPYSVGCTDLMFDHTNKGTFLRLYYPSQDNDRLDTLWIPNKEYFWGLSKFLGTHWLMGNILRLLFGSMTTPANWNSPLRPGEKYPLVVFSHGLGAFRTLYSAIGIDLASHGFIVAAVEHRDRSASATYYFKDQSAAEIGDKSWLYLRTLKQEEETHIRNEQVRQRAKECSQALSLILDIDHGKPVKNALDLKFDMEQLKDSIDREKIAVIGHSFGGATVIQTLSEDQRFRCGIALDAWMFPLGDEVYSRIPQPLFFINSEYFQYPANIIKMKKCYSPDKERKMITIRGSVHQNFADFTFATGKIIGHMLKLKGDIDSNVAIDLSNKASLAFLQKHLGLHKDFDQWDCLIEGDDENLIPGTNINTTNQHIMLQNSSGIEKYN
PAFAH1B2 FP inh – inhibitors of human PAFAH1B2; actives 1.2% (n = 340,000); recombinant PAFAH1B2, FP-rhodamine activity probe, fluorescence polarization; inhibition, % at 3.39 µM; P68402; AID 492953;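 active = inhibition above the mean of all tested compounds plus 3 SD, cut at about 24% in these data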
Fam108B inh – Fam108B inhibition, counter-screen for RBBP9 inhibitors | actives 0.33% (n = 300,000) | recombinant Fam108B, FP-Rh probe fluorescence polarization | AID 1947 | inhibition, % at 9.51 µM;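 active = inhibition above the screen mean inhibition plus 3 SD, computed separately per campaign, cut at about 18% in these data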;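 note: inhibitors lower polarization as less probe binds the enzyme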
PME-1 primary – blocks human protein phosphatase methylesterase 1. Q9Y570. inhibition, % at 5.9 µM. recombinant PME-1, FP-Rh probe fluorescence polarization. actives 0.53% (n = 320,000);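 active = inhibition above the campaign mean of all compounds plus 3 SD, cut at about 26% in these data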;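 note: competitive labeling of PME-1 active site by serine hydrolase directed probe; inhibitors block probe labeling so polarization falls and inhibition rises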
PAFAH1B3 conf FP – PAFAH1B3 (human) inhibition, confirmed | inhibition, % at 3.39 µM | actives 30% (n = 390) | recombinant PAFAH1B3, FP-Rh activity-based probe, fluorescence polarization | shares compounds with PAFAH1B3 inh;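 active = average inhibition over triplicate runs above the hit cutoff set in the earlier primary screen, cut at about 25% in these data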
A number is an active result.

How did Oc1ccccc1/C=N/n1c(COc2ccccc2)n[nH]c1=S do in these assays?
PAFAH2 FP inh: inactive; PAFAH1B3 inh: 43; pPAFAH inh: inactive; PAFAH1B2 FP inh: inactive; Fam108B inh: inactive; PME-1 primary: inactive; PAFAH1B3 conf FP: inactive

How did C/C(=N\NC(=S)Nc1ccc(F)cc1)C1CC1 do in these assays?
PAFAH2 FP inh: inactive; PAFAH1B3 inh: 26; pPAFAH inh: inactive; PAFAH1B2 FP inh: inactive; Fam108B inh: inactive; PME-1 primary: inactive; PAFAH1B3 conf FP: inactive

What do the screens show for `COc1ccc(OC)c(CNC(=O)C2CCN(S(=O)(=O)N3CCC(C)CC3)CC2)c1`?
PAFAH2 FP inh: inactive; PAFAH1B3 inh: inactive; pPAFAH inh: inactive; PAFAH1B2 FP inh: inactive; Fam108B inh: inactive; PME-1 primary: inactive

Results for C=CCN(CC=C)C(=S)Nc1ccc2nsnc2c1 ?
PAFAH2 FP inh: inactive; PAFAH1B3 inh: 59; pPAFAH inh: inactive; PAFAH1B2 FP inh: inactive; Fam108B inh: inactive; PME-1 primary: inactive; PAFAH1B3 conf FP: inactive

How did COc1ccc(C2CC(c3ccccc3O)=NN2c2ccccc2)cc1 (stereo not given) do in these assays?
PAFAH2 FP inh: inactive; PAFAH1B3 inh: inactive; pPAFAH inh: inactive; PAFAH1B2 FP inh: inactive; Fam108B inh: inactive; PME-1 primary: inactive

How did O=S(=O)(Nc1nc2ccccc2nc1NCCO)c1cccc(Cl)c1 do in these assays?
PAFAH2 FP inh: inactive; PAFAH1B3 inh: 26; pPAFAH inh: inactive; PAFAH1B2 FP inh: inactive; Fam108B inh: inactive; PME-1 primary: inactive; PAFAH1B3 conf FP: inactive

How did COCCNC(=S)Nc1ccc2nsnc2c1 do in these assays?
PAFAH2 FP inh: inactive; PAFAH1B3 inh: 69; pPAFAH inh: inactive; PAFAH1B2 FP inh: inactive; Fam108B inh: inactive; PME-1 primary: inactive; PAFAH1B3 conf FP: inactive

How did O=C1/C(=N\S(=O)(=O)c2cccs2)C([n+]2ccccc2)=C([O-])c2ccccc21 do in these assays?
PAFAH2 FP inh: inactive; PAFAH1B3 inh: 49; pPAFAH inh: inactive; PAFAH1B2 FP inh: inactive; Fam108B inh: inactive; PME-1 primary: inactive; PAFAH1B3 conf FP: 35

How did CCNCC(=O)N1c2ccccc2CCc2ccc(NC(=O)OC(C)C)cc21 do in these assays?
PAFAH2 FP inh: inactive; PAFAH1B3 inh: 31; pPAFAH inh: inactive; PAFAH1B2 FP inh: inactive; Fam108B inh: inactive; PME-1 primary: inactive; PAFAH1B3 conf FP: inactive

What do the screens show for `Cc1ccc(C(=O)O)cc1N1C(=O)c2cccc3cc(Br)cc(c23)C1=O`?
PAFAH2 FP inh: inactive; PAFAH1B3 inh: 57; pPAFAH inh: inactive; PAFAH1B2 FP inh: inactive; Fam108B inh: inactive; PME-1 primary: inactive; PAFAH1B3 conf FP: 57

How did CCC(=O)NC(c1ccc(C)cc1)c1ccc2cccnc2c1O (stereo not given) do in these assays?
PAFAH2 FP inh: inactive; PAFAH1B3 inh: inactive; pPAFAH inh: inactive; PAFAH1B2 FP inh: inactive; Fam108B inh: inactive; PME-1 primary: inactive

How did O=c1[nH]c(=S)[nH]c2nc(-c3ccccc3)cnc12 do in these assays?
PAFAH2 FP inh: inactive; PAFAH1B3 inh: inactive; pPAFAH inh: inactive; PAFAH1B2 FP inh: inactive; Fam108B inh: inactive; PME-1 primary: inactive

What do the screens show for `O=C(N/N=C/c1cccnc1)C(=O)N1CCCCCC1`?
PAFAH2 FP inh: inactive; PAFAH1B3 inh: inactive; pPAFAH inh: inactive; PAFAH1B2 FP inh: inactive; Fam108B inh: inactive; PME-1 primary: inactive

Results for COC(=O)CCc1c(C)c(C(=O)c2cc(F)c(F)c(F)c2F)c2ccccn12 ?
PAFAH2 FP inh: inactive; PAFAH1B3 inh: 29; pPAFAH inh: inactive; PAFAH1B2 FP inh: inactive; Fam108B inh: inactive; PME-1 primary: inactive; PAFAH1B3 conf FP: inactive

How did CC(=O)Nc1ccc(S(=O)(=O)Oc2cccc(N3C(=O)C4CCCCC4C3=O)c2)cc1 (stereo not given) do in these assays?
PAFAH2 FP inh: inactive; PAFAH1B3 inh: inactive; pPAFAH inh: inactive; PAFAH1B2 FP inh: inactive; Fam108B inh: inactive; PME-1 primary: inactive

How did CC(=O)OC1CC(C)N(C(=O)c2ccccc2)c2ccc(C)cc21 (stereo not given) do in these assays?
PAFAH2 FP inh: inactive; PAFAH1B3 inh: inactive; pPAFAH inh: inactive; PAFAH1B2 FP inh: inactive; Fam108B inh: inactive; PME-1 primary: inactive

How did Cc1ccc(OCc2ccc(C(=O)NCC3CCCO3)cc2)cc1C (stereo not given) do in these assays?
PAFAH2 FP inh: inactive; PAFAH1B3 inh: inactive; pPAFAH inh: inactive; PAFAH1B2 FP inh: inactive; PME-1 primary: inactive

How did S=C(Nc1ccc2nsnc2c1)NC1CCCCC1 do in these assays?
PAFAH2 FP inh: inactive; PAFAH1B3 inh: 56; pPAFAH inh: inactive; PAFAH1B2 FP inh: inactive; Fam108B inh: inactive; PME-1 primary: inactive; PAFAH1B3 conf FP: inactive

How did S=C(Nc1ccc2nsnc2c1)N1CCCCCC1 do in these assays?
PAFAH2 FP inh: inactive; PAFAH1B3 inh: 32; pPAFAH inh: inactive; PAFAH1B2 FP inh: inactive; Fam108B inh: inactive; PME-1 primary: inactive; PAFAH1B3 conf FP: inactive

Results for Cc1cc(NC(=O)COC(=O)CNS(=O)(=O)c2ccc(C)c(C)c2)no1 ?
PAFAH2 FP inh: inactive; PAFAH1B3 inh: inactive; pPAFAH inh: inactive; PAFAH1B2 FP inh: inactive; Fam108B inh: inactive; PME-1 primary: inactive

What do the screens show for `ON=C1c2ccccc2-c2ccc(O)cc21`?
PAFAH2 FP inh: inactive; PAFAH1B3 inh: 37; PAFAH1B2 FP inh: inactive; PAFAH1B3 conf FP: 28

What do the screens show for `CN1CCN(C(=O)Cn2ncc3c([nH]c4ccccc43)c2=O)CC1`?
PAFAH2 FP inh: inactive; PAFAH1B3 inh: inactive; pPAFAH inh: inactive; PAFAH1B2 FP inh: inactive; Fam108B inh: inactive; PME-1 primary: inactive

Results for O=Nc1c(O)c2ccccc2c2ccccc12 ?
PAFAH2 FP inh: inactive; PAFAH1B3 inh: 94; pPAFAH inh: inactive; PAFAH1B2 FP inh: inactive; Fam108B inh: inactive; PME-1 primary: 35; PAFAH1B3 conf FP: 66

Results for COC(=O)N/N=C1/C/C(=N\NC(=O)OC)c2ccccc21 ?
PAFAH2 FP inh: inactive; PAFAH1B3 inh: 38; pPAFAH inh: inactive; PAFAH1B2 FP inh: inactive; Fam108B inh: inactive; PME-1 primary: inactive; PAFAH1B3 conf FP: inactive

Results for O=c1[nH]c(Nc2ccccc2)cc2cc(Br)ccc12 ?
PAFAH2 FP inh: inactive; PAFAH1B3 inh: 61; pPAFAH inh: inactive; PAFAH1B2 FP inh: inactive; Fam108B inh: inactive; PME-1 primary: inactive; PAFAH1B3 conf FP: inactive

How did Cc1ccc(C(=O)c2coc3ccc(O)c(Cl)c23)cc1 do in these assays?
PAFAH2 FP inh: inactive; PAFAH1B3 inh: inactive; pPAFAH inh: inactive; PAFAH1B2 FP inh: inactive; Fam108B inh: inactive; PME-1 primary: inactive

Results for Cc1cc2cc(CNC(=O)Nc3ccccc3)ccc2n1C ?
PAFAH2 FP inh: inactive; PAFAH1B3 inh: 30; pPAFAH inh: inactive; PAFAH1B2 FP inh: inactive; Fam108B inh: inactive; PME-1 primary: inactive; PAFAH1B3 conf FP: inactive

How did CC1(C)CC(=O)C2=C(C1)N(N1CCOCC1)C(N)=C(C#N)C2c1cccs1 (stereo not given) do in these assays?
PAFAH2 FP inh: inactive; PAFAH1B3 inh: inactive; pPAFAH inh: inactive; PAFAH1B2 FP inh: inactive; Fam108B inh: inactive; PME-1 primary: inactive

Results for COc1cc(-c2noc(CCC(=O)NC3CCCC3)n2)cc(OC)c1OC ?
PAFAH2 FP inh: inactive; PAFAH1B3 inh: inactive; pPAFAH inh: inactive; PAFAH1B2 FP inh: inactive; Fam108B inh: inactive; PME-1 primary: inactive

How did O=C(c1ccco1)N(c1ccccn1)c1ccccn1 do in these assays?
PAFAH2 FP inh: inactive; PAFAH1B3 inh: inactive; pPAFAH inh: inactive; PAFAH1B2 FP inh: inactive; Fam108B inh: inactive; PME-1 primary: inactive
